Data from PubChem BioAssay AID1159580 (chemical genetic matrix, 2015).
Where “and” joins values, the source holds several entries; their conditions need not be identical. Equal values may be shown once. The whole screen tested about 5,500 compounds, of which about 2,000 (36%) were called active. About 18% were inconclusive and are not listed. Rule as the data show it: active = normalized growth mostly below about 0.91 (no sharp cut-off); inconclusive = no clear call, values can overlap the other calls; inactive = mostly above about 0.92. The list shows a part of the results.

Experiment: chemical genetic growth profiling, strain panel (AID 1159580);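 also: tested at 20 µM; growth read once vehicle control cultures reached saturation at 30 °C; 1 = growth at the plate median or of vehicle wells; lower values mean less growth of the strain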
Conditions: S. cerevisiae deletion strains, growth OD

Measured: normalized growth

CN(C)CCCO[C@H]1[C@@H](C(O)CO)OC2OC(C)(C)O[C@@H]21 (some centres not stated)
inactive: locus YAL013W, strain DEP1, hits give low values 0.928 | locus YAL021C, strain ccr4, hits give low values 1 | locus YAL026C, strain drs2, hits give low values 0.98 | locus YAL030W, strain snc1, hits give low values 0.98 | locus YBL061C, strain skt5, hits give low values 0.98 | locus YBR009C, strain hhf1, hits give low values 0.985 | locus YBR021W, strain FUR4, hits give low values 0.953 | locus YBR023C, strain chs3, hits give low values 0.98 | locus YBR171W, strain sec66, hits give low values 0.964 | locus YBR229C, strain ROT2, hits give low values 0.993 | locus YBR231C, strain swc5, hits give low values 0.992 | locus YBR279W, strain paf1, hits give low values 1.01 | locus YCL011C, strain gbp2, hits give low values 0.956 | locus YCL016C, strain dcc1, hits give low values 0.973 | locus YCL029C, strain bik1, hits give low values 0.984 | locus YCL061C, strain MRC1, hits give low values 0.987 | locus YCL069W, strain vba3, hits give low values 0.996 | locus YCR088W, strain abp1, hits give low values 0.994 | locus YDL005C, strain med2, hits give low values 0.995 | locus YDL035C, strain GPR1, hits give low values 0.946 | locus YDL040C, strain nat1, hits give low values 0.995 | locus YDL074C, strain BRE1, hits give low values 0.871 | locus YDL101C, strain DUN1, hits give low values 0.994 | locus YDL134C, strain PPH21, hits give low values 0.991 | locus YDL185W, strain tfp1, hits give low values 0.98 | locus YDL192W, strain arf1, hits give low values 0.966 | locus YDR001C, strain nth1, hits give low values 0.968 | locus YDR069C, strain doa4, hits give low values 0.989 | locus YDR101C, strain arx1, hits give low values 0.981 | locus YDR137W, strain rgp1, hits give low values 0.963 | locus YDR150W, strain NUM1, hits give low values 0.995 | locus YDR159W, strain sac3, hits give low values 0.982 | locus YDR162C, strain NBP2, hits give low values 1.08 | locus YDR195W, strain ref2 0.995 | locus YDR297W, strain sur2, hits give low values 0.992 | locus YDR318W, strain mcm21, hits give low values 0.933 | locus YDR334W, strain swr1, hits give low values 0.938 | locus YDR335W, strain msn5, hits give low values 0.981 | locus YDR388W, hits give low values 0.989 | locus YDR392W, strain spt3, hits give low values 0.921 | locus YDR502C, strain sam2, hits give low values 0.937 | locus YEL003W, strain gim4, hits give low values 0.98 | locus YEL037C, strain rad23, hits give low values 0.977 | locus YEL061C, strain CIN8 (second series), hits give low values 0.975 | locus YEL061C, strain CIN8, hits give low values 0.993 | locus YER015W, strain faa2, hits give low values 0.991 | locus YER016W, strain bim1, hits give low values 0.999 | locus YER110C, hits give low values 0.946 | locus YER111C, strain swi4, hits give low values 0.986 | locus YER155C, strain BEM2 (second series), hits give low values 0.98 | locus YER155C, strain BEM2, hits give low values 1 | locus YER167W, strain BCK2, hits give low values 0.915 | locus YFR010W, strain ubp6, hits give low values 0.971 | locus YGL078C, strain dbp3, hits give low values 1 | locus YGL167C, strain pmr1, hits give low values 0.984 | locus YGL173C, strain kem1, hits give low values 0.964 | locus YGL227W, strain vid30, hits give low values 0.987 | locus YGL240W, strain doc1, hits give low values 1 | locus YGL248W, strain PDE1, hits give low values 0.977 | locus YGL253W, strain hxk2, hits give low values 0.996 | locus YGR078C, strain PAC10, hits give low values 0.907 | locus YGR135W, strain pre9, hits give low values 0.929 | locus YGR252W, strain gcn5, hits give low values 0.849 | locus YHR013C, strain ard1, hits give low values 0.973 | locus YHR027C, strain rpn1, hits give low values 0.968 | locus YHR030C, strain SLT2, hits give low values 0.984 and 0.969 | locus YHR079C, strain IRE1 (second series), hits give low values 0.977 | locus YHR079C, strain IRE1, hits give low values 0.984 | locus YHR094C, strain hxt1, hits give low values 0.986 | locus YHR129C, strain ARP1, hits give low values 0.963 | locus YHR142W, strain chs7, hits give low values 0.946 | locus YHR200W, strain rpn10, hits give low values 0.948 | locus YIL066C, strain RNR3, hits give low values 0.951 | locus YIL073C, strain SPO22, hits give low values 0.932 | locus YIL125W, strain kgd1, hits give low values 0.993 | locus YIR030C, strain dcg1, hits give low values 0.986 | locus YJL092W, strain hpr5, hits give low values 0.987 | locus YJL095W, strain BCK1 (second series), hits give low values 0.993 | locus YJL095W, strain BCK1, hits give low values 0.883 and 0.978 | locus YJL115W, strain asf1, hits give low values 0.963 | locus YJL129C, strain trk1, hits give low values 1.01 | locus YJL134W, strain LCB3, hits give low values 0.993 | locus YJL154C, strain vps35, hits give low values 0.966 | locus YJL164C, strain tpk1, hits give low values 0.998 | locus YJL166W, strain qcr8, hits give low values 0.969 | locus YJL168C, strain set2, hits give low values 0.985 | locus YJL187C, strain SWE1 (second series), hits give low values 0.989 | locus YJL187C, strain SWE1, hits give low values 0.994 | locus YJR066W, strain TOR1, hits give low values 0.97
active: locus YGL086W, strain mad1, hits give low values 0.926 | locus YGR229C, strain SMI1, hits give low values 0.8 | locus YJR043C, strain POL32, hits give low values 0.85
